B1: Caulobacter ParB omega fusion; a variant is named by its letters at X, in order, B8GW30 (parent)
chain: MESVVVGEPGMSEGRRGLGRGLSALLGEVDAAPAQAPGEQLGGSREAPIEILQRNPDQPRRTFREEDLEDLSNSIREKGVLQPILVRPSPDTAGEYQIVAGERAWRAAQRAGLKTVPIMVRELDDLAVLEIGIIENVQRADLNVLEEALSYKVLMEKFERTQENIAQTIGKSXSHVANXMRLLXLPDEVQSYLVSGELTAXHARAIAAAADPVALAKQIIEGGLSVRETEALARKAPNLSAGKSKGGRPPRVKDTDTQALESDLSSVLGLDVSIDHRGSTGTLTITYATLEQLDDLCNRLTRGI

Over roughly 81,000 sequences, “one-hybrid fitness for binding NBS DNA” has its median near -0.1; the highest 2% begin near 0.36. The entries come from a sample that favours the highest values as a whole.

These results are taken from a collection of fitness landscapes (doi:10.1016/j.celrep.2020.107928).

The experiment covers variants of B1. Put plainly: one-hybrid fitness for binding NBS DNA (the Noc-binding site; scaled: cognate 1, non-cognate 0); higher = stronger binding. To be noted: with NBS DNA site. In a few lines: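 Fitness here means the log change in variant-to-wild-type read ratio between plasmids sequenced before and after selection. That scale was set so cognate equals 1 and non-cognate equals 0. The selection was a bacterial one-hybrid screen of Caulobacter ParB libraries, four specificity codons randomised, in E. coli USO carrying a HIS3 reporter with the site 19 bp from the promoter, grown 48 hours at 37°C on M9-minus-histidine with 0.1 mM IPTG and 5 mM 3-AT.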
In the case of AFTK, the “one-hybrid fitness for binding NBS DNA” value was ≤ 0.2.

For the variant SQEG, the “one-hybrid fitness for binding NBS DNA” value is ≤ 0.2.

As to CATP, the “one-hybrid fitness for binding NBS DNA” value is ≤ 0.2.

For LHPG, the “one-hybrid fitness for binding NBS DNA” value is ≤ 0.2.

Regarding CDGK, the “one-hybrid fitness for binding NBS DNA” value is ≤ 0.2.

For SSSM, the “one-hybrid fitness for binding NBS DNA” value was ≤ 0.2.

As to GDDT, the “one-hybrid fitness for binding NBS DNA” value was ≤ 0.2.

Consider QKAG, for which the “one-hybrid fitness for binding NBS DNA” value was ≤ 0.2.

Regarding QKFF, the “one-hybrid fitness for binding NBS DNA” value is ≤ 0.2.

On to QKFT, for which the “one-hybrid fitness for binding NBS DNA” value was 0.366.

Regarding QKFS, the “one-hybrid fitness for binding NBS DNA” value turned out to be 0.277.

Take QKAC: the “one-hybrid fitness for binding NBS DNA” value is ≤ 0.2.

Turning to QKAT, the “one-hybrid fitness for binding NBS DNA” value is 0.543.

Regarding SHPD, the “one-hybrid fitness for binding NBS DNA” value is ≤ 0.2.

Turning to QKML, the “one-hybrid fitness for binding NBS DNA” value is ≤ 0.2.

Turning to HTHP, the “one-hybrid fitness for binding NBS DNA” value is ≤ 0.2.

For the variant RGSE, the “one-hybrid fitness for binding NBS DNA” value is ≤ 0.2.

In the case of SGGC, the “one-hybrid fitness for binding NBS DNA” value was ≤ 0.2.

Regarding TILG, the “one-hybrid fitness for binding NBS DNA” value was ≤ 0.2.

With LRDT, the “one-hybrid fitness for binding NBS DNA” value is ≤ 0.2.

Regarding RTGI, the “one-hybrid fitness for binding NBS DNA” value is ≤ 0.2.

Regarding RYKS, the “one-hybrid fitness for binding NBS DNA” value was found to be 0.57.

In the case of RYKP, the “one-hybrid fitness for binding NBS DNA” value was ≤ 0.2.

Turning to RYKN, the “one-hybrid fitness for binding NBS DNA” value worked out at 0.218.

RYKC: the “one-hybrid fitness for binding NBS DNA” value turned out to be 0.367.

For RYVH, the “one-hybrid fitness for binding NBS DNA” value was ≤ 0.2.

As to RYKD, the “one-hybrid fitness for binding NBS DNA” value is ≤ 0.2.

RYYC: the “one-hybrid fitness for binding NBS DNA” value was ≤ 0.2.

Turning to RYVC, the “one-hybrid fitness for binding NBS DNA” value was ≤ 0.2.

Consider RYKH, for which the “one-hybrid fitness for binding NBS DNA” value was 0.396.

On to KHNS, for which the “one-hybrid fitness for binding NBS DNA” value is ≤ 0.2.

Turning to NLKT, the “one-hybrid fitness for binding NBS DNA” value was ≤ 0.2.

In the case of YEHY, the “one-hybrid fitness for binding NBS DNA” value was ≤ 0.2.

With ADVD, the “one-hybrid fitness for binding NBS DNA” value was ≤ 0.2.

Turning to SIIV, the “one-hybrid fitness for binding NBS DNA” value was ≤ 0.2.

As for DVHC, the “one-hybrid fitness for binding NBS DNA” value was ≤ 0.2.

Consider VIQR, for which the “one-hybrid fitness for binding NBS DNA” value is ≤ 0.2.

Turning to YNMS, the “one-hybrid fitness for binding NBS DNA” value is ≤ 0.2.

For the variant QKDY, the “one-hybrid fitness for binding NBS DNA” value was ≤ 0.2.

QTYY: the “one-hybrid fitness for binding NBS DNA” value came out at 0.262.

QLDY: the “one-hybrid fitness for binding NBS DNA” value is ≤ 0.2.

Consider QCYY, for which the “one-hybrid fitness for binding NBS DNA” value worked out at 0.275.

On to QTRY, for which the “one-hybrid fitness for binding NBS DNA” value came to 0.685.

Consider QPRY, for which the “one-hybrid fitness for binding NBS DNA” value was ≤ 0.2.

For QLRY, the “one-hybrid fitness for binding NBS DNA” value came out at 0.451.

In the case of QTWY, the “one-hybrid fitness for binding NBS DNA” value is ≤ 0.2.

As to QLYY, the “one-hybrid fitness for binding NBS DNA” value is ≤ 0.2.

In the case of QCRY, the “one-hybrid fitness for binding NBS DNA” value amounted to 0.637.

For QKRY, the “one-hybrid fitness for binding NBS DNA” value turned out to be 0.518.

Consider QKYY, for which the “one-hybrid fitness for binding NBS DNA” value is ≤ 0.2.

As for GQTS, the “one-hybrid fitness for binding NBS DNA” value was ≤ 0.2.

In the case of PQAC, the “one-hybrid fitness for binding NBS DNA” value was ≤ 0.2.

GTQM: the “one-hybrid fitness for binding NBS DNA” value was ≤ 0.2.

Take HAAV: the “one-hybrid fitness for binding NBS DNA” value is ≤ 0.2.

For KEKL, the “one-hybrid fitness for binding NBS DNA” value is ≤ 0.2.

In the case of GHAV, the “one-hybrid fitness for binding NBS DNA” value is ≤ 0.2.

Regarding VLHR, the “one-hybrid fitness for binding NBS DNA” value was ≤ 0.2.

In the case of PYWE, the “one-hybrid fitness for binding NBS DNA” value was ≤ 0.2.

As for HKSN, the “one-hybrid fitness for binding NBS DNA” value was ≤ 0.2.

Regarding MTAW, the “one-hybrid fitness for binding NBS DNA” value is ≤ 0.2.

For the variant VLNA, the “one-hybrid fitness for binding NBS DNA” value was ≤ 0.2.

In the case of TGSV, the “one-hybrid fitness for binding NBS DNA” value is ≤ 0.2.

As to QAYY, the “one-hybrid fitness for binding NBS DNA” value was ≤ 0.2.

As for QIYY, the “one-hybrid fitness for binding NBS DNA” value was ≤ 0.2.

QIRY: the “one-hybrid fitness for binding NBS DNA” value was determined as 0.378.

As to QIHY, the “one-hybrid fitness for binding NBS DNA” value was ≤ 0.2.

Take QAFY: the “one-hybrid fitness for binding NBS DNA” value amounted to 0.396.

As for QARY, the “one-hybrid fitness for binding NBS DNA” value came out at 0.499.

For the variant QAFN, the “one-hybrid fitness for binding NBS DNA” value is ≤ 0.2.

For the variant QMYY, the “one-hybrid fitness for binding NBS DNA” value was ≤ 0.2.

In the case of QAAY, the “one-hybrid fitness for binding NBS DNA” value is ≤ 0.2.

On to QMDY, for which the “one-hybrid fitness for binding NBS DNA” value was ≤ 0.2.

On to QADY, for which the “one-hybrid fitness for binding NBS DNA” value was ≤ 0.2.

With QMRY, the “one-hybrid fitness for binding NBS DNA” value was determined as 0.566.

On to WTQT, for which the “one-hybrid fitness for binding NBS DNA” value is ≤ 0.2.

With RKML, the “one-hybrid fitness for binding NBS DNA” value was ≤ 0.2.

As for FQSI, the “one-hybrid fitness for binding NBS DNA” value was ≤ 0.2.

With MFAL, the “one-hybrid fitness for binding NBS DNA” value was ≤ 0.2.

In the case of SWRR, the “one-hybrid fitness for binding NBS DNA” value is ≤ 0.2.

As to QHDY, the “one-hybrid fitness for binding NBS DNA” value is ≤ 0.2.

On to QHYY, for which the “one-hybrid fitness for binding NBS DNA” value was ≤ 0.2.

In the case of QHRY, the “one-hybrid fitness for binding NBS DNA” value was 0.488.

As for QSYY, the “one-hybrid fitness for binding NBS DNA” value is ≤ 0.2.

Take QSDY: the “one-hybrid fitness for binding NBS DNA” value was ≤ 0.2.

As for QSRY, the “one-hybrid fitness for binding NBS DNA” value turned out to be 0.505.

Turning to YIRY, the “one-hybrid fitness for binding NBS DNA” value is ≤ 0.2.

Consider KRNT, for which the “one-hybrid fitness for binding NBS DNA” value came to 0.617.

As to NRNT, the “one-hybrid fitness for binding NBS DNA” value was ≤ 0.2.

On to NRDT, for which the “one-hybrid fitness for binding NBS DNA” value was ≤ 0.2.

As for KRDT, the “one-hybrid fitness for binding NBS DNA” value was 0.421.

On to DRDT, for which the “one-hybrid fitness for binding NBS DNA” value was ≤ 0.2.

As for KCNT, the “one-hybrid fitness for binding NBS DNA” value turned out to be 0.207.

Regarding MDAV, the “one-hybrid fitness for binding NBS DNA” value was ≤ 0.2.

TRPC: the “one-hybrid fitness for binding NBS DNA” value is ≤ 0.2.

Consider QHTN, for which the “one-hybrid fitness for binding NBS DNA” value was ≤ 0.2.

Consider QMTD, for which the “one-hybrid fitness for binding NBS DNA” value was ≤ 0.2.

On to QKTD, for which the “one-hybrid fitness for binding NBS DNA” value was ≤ 0.2.

As for QMTH, the “one-hybrid fitness for binding NBS DNA” value was ≤ 0.2.

As to QMTS, the “one-hybrid fitness for binding NBS DNA” value worked out at 0.403.

With QKTS, the “one-hybrid fitness for binding NBS DNA” value amounted to 0.475.

QHTP: the “one-hybrid fitness for binding NBS DNA” value was ≤ 0.2.

Turning to QKTN, the “one-hybrid fitness for binding NBS DNA” value was ≤ 0.2.

Consider QHTS, for which the “one-hybrid fitness for binding NBS DNA” value came out at 0.372.

In the case of QPTS, the “one-hybrid fitness for binding NBS DNA” value is ≤ 0.2.

Take QCTS: the “one-hybrid fitness for binding NBS DNA” value is 0.458.

With QSTS, the “one-hybrid fitness for binding NBS DNA” value is 0.364.

Turning to IAMY, the “one-hybrid fitness for binding NBS DNA” value was ≤ 0.2.

For QCIF, the “one-hybrid fitness for binding NBS DNA” value was ≤ 0.2.

Turning to PRQG, the “one-hybrid fitness for binding NBS DNA” value was ≤ 0.2.

As for VKPT, the “one-hybrid fitness for binding NBS DNA” value was ≤ 0.2.

Turning to YCVL, the “one-hybrid fitness for binding NBS DNA” value was ≤ 0.2.

For DHNQ, the “one-hybrid fitness for binding NBS DNA” value was ≤ 0.2.

Consider SNYG, for which the “one-hybrid fitness for binding NBS DNA” value was ≤ 0.2.

On to PCIT, for which the “one-hybrid fitness for binding NBS DNA” value was ≤ 0.2.

NGMR: the “one-hybrid fitness for binding NBS DNA” value is ≤ 0.2.

For RLHW, the “one-hybrid fitness for binding NBS DNA” value is ≤ 0.2.

Regarding LRLN, the “one-hybrid fitness for binding NBS DNA” value was ≤ 0.2.

Turning to RGQR, the “one-hybrid fitness for binding NBS DNA” value was ≤ 0.2.

On to QHIR, for which the “one-hybrid fitness for binding NBS DNA” value stood at 0.352.

For QHGN, the “one-hybrid fitness for binding NBS DNA” value is ≤ 0.2.

Take QHPR: the “one-hybrid fitness for binding NBS DNA” value worked out at 0.248.

On to QHGD, for which the “one-hybrid fitness for binding NBS DNA” value is ≤ 0.2.

With QHHR, the “one-hybrid fitness for binding NBS DNA” value came out at 0.571.

Regarding QHGR, the “one-hybrid fitness for binding NBS DNA” value was 0.546.

Take QHYR: the “one-hybrid fitness for binding NBS DNA” value came out at 0.471.

For QHRR, the “one-hybrid fitness for binding NBS DNA” value worked out at 0.989.

Consider QHRN, for which the “one-hybrid fitness for binding NBS DNA” value came out at 0.334.

Take QHHN: the “one-hybrid fitness for binding NBS DNA” value was ≤ 0.2.

As for QHWR, the “one-hybrid fitness for binding NBS DNA” value came to 0.363.

In the case of QHHQ, the “one-hybrid fitness for binding NBS DNA” value was ≤ 0.2.

As for IYTG, the “one-hybrid fitness for binding NBS DNA” value was ≤ 0.2.

Turning to QEPT, the “one-hybrid fitness for binding NBS DNA” value is ≤ 0.2.

In the case of QKVW, the “one-hybrid fitness for binding NBS DNA” value is ≤ 0.2.

As for HKNP, the “one-hybrid fitness for binding NBS DNA” value is ≤ 0.2.

Take NTTN: the “one-hybrid fitness for binding NBS DNA” value was ≤ 0.2.

Turning to VWNG, the “one-hybrid fitness for binding NBS DNA” value is ≤ 0.2.

As to CAIM, the “one-hybrid fitness for binding NBS DNA” value was ≤ 0.2.

Take PVVW: the “one-hybrid fitness for binding NBS DNA” value is ≤ 0.2.

YKVT: the “one-hybrid fitness for binding NBS DNA” value is ≤ 0.2.

In the case of VSTT, the “one-hybrid fitness for binding NBS DNA” value was ≤ 0.2.

For QSTN, the “one-hybrid fitness for binding NBS DNA” value is ≤ 0.2.

In the case of QPTT, the “one-hybrid fitness for binding NBS DNA” value is ≤ 0.2.

QCTT: the “one-hybrid fitness for binding NBS DNA” value amounted to 0.486.

As to QLTT, the “one-hybrid fitness for binding NBS DNA” value worked out at 0.393.

Turning to QMTQ, the “one-hybrid fitness for binding NBS DNA” value was ≤ 0.2.

Consider QSTH, for which the “one-hybrid fitness for binding NBS DNA” value is ≤ 0.2.

As to QMTT, the “one-hybrid fitness for binding NBS DNA” value turned out to be 0.463.

Turning to QMTL, the “one-hybrid fitness for binding NBS DNA” value is ≤ 0.2.

For QLTP, the “one-hybrid fitness for binding NBS DNA” value is ≤ 0.2.

Consider QLTS, for which the “one-hybrid fitness for binding NBS DNA” value was found to be 0.307.

As for QSTT, the “one-hybrid fitness for binding NBS DNA” value was 0.403.

On to QITT, for which the “one-hybrid fitness for binding NBS DNA” value worked out at 0.314.

On to LYGT, for which the “one-hybrid fitness for binding NBS DNA” value was ≤ 0.2.

For ACDR, the “one-hybrid fitness for binding NBS DNA” value is ≤ 0.2.

For the variant DHGS, the “one-hybrid fitness for binding NBS DNA” value was ≤ 0.2.
